Assay results reported in PubChem BioAssay AID1845 (The Scripps Research Institute Molecular Screening Center, 2009).
Screen size: about 290,000 compounds; about 490 (0.17%) were called active. The sample holds actives, similar compounds and a random draw of the others, so the mix is not that of the screen. A number with no mark means an inactive call. No stated cut-off is given here; in the data, active means inhibition above about 37%; inactive means the rest.

Assay: compounds displacing fluorescent DNA intercalator, primary screen, artefact control for HCV NS3 helicase inhibitor project, biochemical, FID fluorescence (AID 1845);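 further: 0% = vehicle and 100% = reference compound; higher means more ethidium bromide displaced from hairpin DNA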
Settings: DNA fluorescent intercalator displacement, at 7.9 µM, hits give high values

Point of comparison: Cc1c(Cl)cccc1NC(=O)NCCCN1CCCC1=O, inhibition -5.46%. Against it:
- COc1ccc(C(=O)COC(=O)Cn2cnc3c2c(=O)n(C)c(=O)n3C)c(OC)c1 — lower, -23%
- O=C(Nc1ccc([N+](=O)[O-])cc1)OCCc1ccccn1 — higher, 5.74%
- COc1ccc(CSc2nnnn2-c2ccc(O)cc2)cc1F — lower, -6.37%
- COc1ccc(CC(=O)NC2CCSc3ccccc32)cc1OC (configuration not stated) — lower, -19.9%
- COc1ccc(-c2noc(CCCC(=O)NC3CCCC3)n2)cc1OC — lower, -34.4%
- Cc1ccc(C2CC(c3cccc(NS(C)(=O)=O)c3)=NN2S(C)(=O)=O)cc1 (configuration not stated) — lower, -20.2%
- CN(CC(=O)Nc1c(Cl)cccc1Cl)C(=O)CNC(=O)C1CCCCC1 — lower, -9.61%
- CCOC(=O)C1(Cc2ccccc2C)CCCN(C(=O)c2ccc(COC)o2)C1 (configuration not stated) — lower, -43.4%
- Cn1c(=O)c2ccccc2n(CC(=O)Nc2ccc3c(c2)OCCO3)c1=O — lower, -7.1%
- COc1ccc(/C=C2\SC(=O)N(CCC(=O)NC3CCS(=O)(=O)C3)C2=O)cc1 (configuration not stated) — lower, -25.1%
- COc1ccc(Br)cc1CN(C)CC(=O)Nc1cc([N+](=O)[O-])ccc1OC — higher, 0.14%
- O=C(NC1CCCCC1)C1CCC(CNS(=O)(=O)c2ccccc2)CC1 (configuration not stated) — lower, -36.5%
- Cc1ccc(C(C(=O)NCC2CCCO2)N(C(=O)c2snc(C(N)=O)c2N)c2ccc(C(C)C)cc2)o1 (configuration not stated) — lower, -41%
- CCCCNC(=O)C1(O)c2ccccc2NC(=O)N1c1ccc(Cl)cc1 (configuration not stated) — lower, -11.7%
- CCCNC(=O)c1ccc(N2CCC3(CC2)CC(c2ccc(Cl)cc2)=NO3)c([N+](=O)[O-])c1 — lower, -20%
- COc1ccc(OC)c(C(C)NC(=S)Nc2ccc(S(=O)(=O)Nc3ncccn3)cc2)c1 (configuration not stated) — lower, -59.4%
- COc1ccccc1NC(=O)CCC(=O)OC(C)C(=O)c1ccccc1 (configuration not stated) — lower, -17.2%
- COc1cccc(NC(=O)N2C3CCCC2CC(NC(C)=O)C3)c1 (configuration not stated) — higher, -3.46%
- CC[n+]1cc(C)ccc1/C=C/c1ccc(N(C)C)cc1 — lower, -33.2%
- COc1ccc(N2CCN(S(=O)(=O)c3cc(Br)cnc3N)CC2)cc1 — higher, -2.88%
- CC(=O)c1ccc(NC(=O)c2sc3nc4n(c(=O)c3c2C)CCCCC4)cc1 — lower, -25.9%
- Cc1ccn(CCC(=O)N2c3ccccc3CC2C)n1 (configuration not stated) — lower, -9.3%
- O=C(/C=C/c1ccc([N+](=O)[O-])o1)NNC(=O)c1ccc(F)cc1 — higher, -4.43%
- CCN(CC)c1ccc(NC(=O)CN2CCN(c3ccccn3)CC2)cc1 — lower, -17.6%
- O=C(Cn1ccc2cc(S(=O)(=O)N3CCCC3)ccc21)NCc1ccccc1 — lower, -16.4%
- O=C(c1ccc[nH]c1=S)N1CCN(S(=O)(=O)c2ccc(Br)cc2Cl)CC1 — lower, -16.3%
- C/C(=N\Nc1cccc(C(=O)O)c1)c1ccc2c(c1)Nc1ccccc1S2 — lower, -16.1%
- NS(=O)(=O)c1ccc2nc(NC(=O)CS(=O)(=O)c3ccc(F)cc3)sc2c1 — higher, -3.98%
- CC(CCc1ccc(O)cc1)NCc1ccc(Cl)cc1Cl (configuration not stated) — higher, 12.2%
- CCN(CC(=O)Nc1ccccc1OC)C(=O)Cn1cnc2ccccc2c1=O — higher, -5.22%
- Cc1cc(-c2nnc(CCC(=O)NC(c3ccccc3)c3ccccc3)o2)no1 — lower, -7.1%
- Cc1ccc(C(C)C)c(OCCSc2nc3ccccc3n2CC(=O)O)c1 — lower, -11.6%
- O=C(CSc1nc2nccnc2c(=O)n1Cc1cccs1)Nc1ccccc1F — lower, -11.4%
- COc1ccc(-c2noc(C(C)NS(=O)(=O)c3ccc(NC(C)=O)cc3)n2)cc1 (configuration not stated) — lower, -8%
- CCCCCC1CC(COc2ccccc2)OC1=O (configuration not stated) — lower, -26.6%
- O=C1C(=O)N(CCN2CCOCC2)C(c2cccc(Cl)c2)/C1=C(/O)c1ccc2c(c1)OCO2 (configuration not stated) — lower, -31.7%
- Cc1nnc(SCC(=O)N2c3ccccc3C(C)(c3ccc(Cl)cc3)CC2(C)C)s1 (configuration not stated) — lower, -27.2%
- Cn1c(=O)n(C)c2cc(S(=O)(=O)Nc3ccc(F)cc3)ccc21 — higher, -0.97%
- CCc1ccc(-c2cc(C(=O)NN3CCN(C)CC3)c3ccccc3n2)cc1 — higher, 16.5%
- O=S(=O)(NCC1CC1)c1ccc(F)c(Cl)c1 — higher, -2.55%
- O=C(NCC(=O)N1CCN(c2ccccc2O)CC1)c1ccc2ccccc2c1 — lower, -38.7%
- CCc1ccc(NC(=O)COC(=O)c2cccs2)cc1 — lower, -15%
- CCOC(OCC)c1ccc(/C=C\c2nccc(N)n2)cc1 — lower, -11.1%
- CCN1CCN(c2ccc(S(=O)(=O)N3CCCCC3)cc2NC(=O)Cc2c(Cl)cccc2Cl)CC1 — higher, 24.2%
- CN1CCN(c2ccc(S(=O)(=O)N3CCCCC3)cc2NC(=O)Cc2ccccc2F)CC1 — higher, 17.4%
- CN(C)c1cccc(C(=O)N2CCC(n3nccc3NC(=O)C3CCOC3)CC2)c1 (configuration not stated) — lower, -16.7%
- COc1ccc(NC(=O)CSc2nc3ccccc3c(=O)n2C)cc1 — lower, -13.4%
- COCCCN1C(=O)C(=O)/C(=C(/O)c2ccc(S(=O)(=O)N3CCOCC3)cc2)C1c1ccc(F)cc1 (configuration not stated) — lower, -50.7%
- CC1CN(C(=O)CCC(=O)NC2CCN(Cc3ccccc3)CC2)c2ccccc2O1 (configuration not stated) — higher, 2.82%
- CC1CN(C(=O)CCC(=O)NCc2cccnc2)c2ccccc2O1 (configuration not stated) — lower, -10.2%
- Cc1cc(O)c(C(=O)/C=C/c2c(F)c(F)c(F)c(F)c2F)c(=O)o1 — lower, -15.9%
- CC1CC(C)CN(CCCNC(=O)Cn2ncc3c([nH]c4ccccc43)c2=O)C1 (configuration not stated) — higher, 5.73%
- Cc1c2cnn(CC(=O)NCc3ccccn3)c(=O)c2c(C)n1Cc1ccc(Cl)cc1 — lower, -39%

With COc1ccc(CC(=O)Nc2cc(S(=O)(=O)N3CCCCC3)ccc2N2CCN(C)CC2)cc1 the inhibition was 39.2% (active).
With CC1CN(C(=O)CCC(=O)NCCCN2CCC(Cc3ccccc3)CC2)c2cc(Cl)ccc2O1 (configuration not stated) the inhibition was 41.2% (active).
In the case of Cc1c2cnn(CC(=O)NCCCN3CC(C)CC(C)C3)c(=O)c2c(C)n1Cc1ccc(Cl)cc1 (configuration not stated), the inhibition is reported as 37.1% (active).
